In ChEMBL document CHEMBL1961873, “Compounds: GSK PKIS; Assays: Nanosyn kinase panel” (2012):

Legend:
[1] = target: Sphingosine kinase 1 (Homo sapiens) (UniProt Q9NYA1); conditions: at 1 µM;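 further: mean SPHK1 inhibition value reported from the GSK PKIS kinase panel screen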
[2] = target: T1, Sphingosine kinase 2 (Homo sapiens) (UniProt Q9NRA0); conditions: at 0.1 µM
T1 sequence (whole entry): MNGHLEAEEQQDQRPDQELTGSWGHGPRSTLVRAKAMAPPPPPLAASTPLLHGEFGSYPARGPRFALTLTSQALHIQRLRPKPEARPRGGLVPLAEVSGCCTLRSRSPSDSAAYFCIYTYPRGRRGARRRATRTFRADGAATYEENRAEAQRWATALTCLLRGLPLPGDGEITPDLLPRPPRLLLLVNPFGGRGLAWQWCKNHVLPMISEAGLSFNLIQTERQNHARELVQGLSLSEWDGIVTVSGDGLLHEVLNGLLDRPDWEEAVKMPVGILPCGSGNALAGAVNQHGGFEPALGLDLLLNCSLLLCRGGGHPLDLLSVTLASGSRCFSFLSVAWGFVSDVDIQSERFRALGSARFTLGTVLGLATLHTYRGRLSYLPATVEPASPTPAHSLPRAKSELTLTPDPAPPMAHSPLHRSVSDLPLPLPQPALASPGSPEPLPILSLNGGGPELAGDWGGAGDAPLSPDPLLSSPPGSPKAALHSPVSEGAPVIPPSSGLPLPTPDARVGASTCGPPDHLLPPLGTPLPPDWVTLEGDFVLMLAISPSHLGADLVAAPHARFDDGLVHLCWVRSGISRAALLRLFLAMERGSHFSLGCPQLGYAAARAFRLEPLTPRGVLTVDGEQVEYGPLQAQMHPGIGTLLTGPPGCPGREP

[3] = target: T1, Sphingosine kinase 2 (Homo sapiens); conditions: at 1 µM
[4] = target: Casein kinase II subunit alpha (Homo sapiens) (UniProt P68400); conditions: at 0.1 µM
Sequence of Casein kinase II subunit alpha (Homo sapiens) (P68400 whole entry, looked up): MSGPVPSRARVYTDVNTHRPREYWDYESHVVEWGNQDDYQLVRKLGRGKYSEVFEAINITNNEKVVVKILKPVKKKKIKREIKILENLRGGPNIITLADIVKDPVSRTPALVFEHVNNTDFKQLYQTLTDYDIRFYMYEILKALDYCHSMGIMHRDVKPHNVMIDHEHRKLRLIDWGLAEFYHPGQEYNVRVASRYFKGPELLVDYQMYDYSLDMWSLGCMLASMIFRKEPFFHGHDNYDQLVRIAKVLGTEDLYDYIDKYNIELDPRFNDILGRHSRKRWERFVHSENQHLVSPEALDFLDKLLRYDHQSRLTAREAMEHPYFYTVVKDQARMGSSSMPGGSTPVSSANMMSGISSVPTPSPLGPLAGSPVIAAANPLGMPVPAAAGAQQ

[5] = target: Casein kinase II subunit alpha (Homo sapiens) (UniProt P68400); conditions: at 1 µM
[6] = target: T2, Inhibitor of nuclear factor kappa-B kinase subunit alpha (Homo sapiens) (UniProt O15111); conditions: at 0.1 µM
T2 sequence (whole entry): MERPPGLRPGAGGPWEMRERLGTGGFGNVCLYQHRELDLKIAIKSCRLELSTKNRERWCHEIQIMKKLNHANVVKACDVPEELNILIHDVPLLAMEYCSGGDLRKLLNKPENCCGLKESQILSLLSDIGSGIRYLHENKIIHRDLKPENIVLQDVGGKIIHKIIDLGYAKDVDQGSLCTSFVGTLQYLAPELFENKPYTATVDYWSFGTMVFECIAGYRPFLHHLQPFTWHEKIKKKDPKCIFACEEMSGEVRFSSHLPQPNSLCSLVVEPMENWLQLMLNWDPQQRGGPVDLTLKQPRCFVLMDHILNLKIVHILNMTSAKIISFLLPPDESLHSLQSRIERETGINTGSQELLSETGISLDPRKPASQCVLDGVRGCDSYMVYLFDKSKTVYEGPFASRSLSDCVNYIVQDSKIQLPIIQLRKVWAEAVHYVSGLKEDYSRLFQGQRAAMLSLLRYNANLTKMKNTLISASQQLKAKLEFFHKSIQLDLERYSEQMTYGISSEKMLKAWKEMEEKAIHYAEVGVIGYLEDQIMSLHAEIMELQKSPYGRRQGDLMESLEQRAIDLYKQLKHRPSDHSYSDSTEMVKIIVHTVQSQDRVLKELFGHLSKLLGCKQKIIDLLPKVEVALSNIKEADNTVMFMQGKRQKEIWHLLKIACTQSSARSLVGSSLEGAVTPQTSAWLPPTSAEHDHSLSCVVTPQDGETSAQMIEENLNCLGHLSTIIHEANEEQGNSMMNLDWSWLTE

[7] = target: T2, Inhibitor of nuclear factor kappa-B kinase subunit alpha (Homo sapiens); conditions: at 1 µM
[8] = target: T3, Inhibitor of nuclear factor kappa-B kinase subunit beta (Homo sapiens) (UniProt O14920); conditions: at 0.1 µM
T3 sequence (whole entry): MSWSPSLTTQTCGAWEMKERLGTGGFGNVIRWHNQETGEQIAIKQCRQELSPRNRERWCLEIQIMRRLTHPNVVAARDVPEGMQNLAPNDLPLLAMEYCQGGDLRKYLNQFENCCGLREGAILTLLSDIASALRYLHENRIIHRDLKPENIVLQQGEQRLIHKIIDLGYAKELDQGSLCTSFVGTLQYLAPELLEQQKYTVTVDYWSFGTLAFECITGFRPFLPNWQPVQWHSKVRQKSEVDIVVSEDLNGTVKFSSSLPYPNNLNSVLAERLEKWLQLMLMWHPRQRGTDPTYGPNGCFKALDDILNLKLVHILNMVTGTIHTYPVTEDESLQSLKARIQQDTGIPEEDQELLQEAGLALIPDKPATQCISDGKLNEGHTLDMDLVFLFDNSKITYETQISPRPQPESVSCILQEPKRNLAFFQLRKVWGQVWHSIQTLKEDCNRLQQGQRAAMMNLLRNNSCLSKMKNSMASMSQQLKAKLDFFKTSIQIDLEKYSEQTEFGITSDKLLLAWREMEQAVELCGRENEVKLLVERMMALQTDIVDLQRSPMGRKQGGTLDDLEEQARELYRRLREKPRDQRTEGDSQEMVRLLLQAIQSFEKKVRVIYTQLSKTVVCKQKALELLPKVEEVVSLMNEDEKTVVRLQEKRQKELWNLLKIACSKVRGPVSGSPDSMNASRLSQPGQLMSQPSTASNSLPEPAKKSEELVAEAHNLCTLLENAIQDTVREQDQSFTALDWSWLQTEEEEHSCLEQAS

[9] = target: T3, Inhibitor of nuclear factor kappa-B kinase subunit beta (Homo sapiens); conditions: at 1 µM
[10] = target: T4, Inhibitor of nuclear factor kappa-B kinase subunit epsilon (Homo sapiens) (UniProt Q14164); conditions: at 0.1 µM
T4 sequence (whole entry): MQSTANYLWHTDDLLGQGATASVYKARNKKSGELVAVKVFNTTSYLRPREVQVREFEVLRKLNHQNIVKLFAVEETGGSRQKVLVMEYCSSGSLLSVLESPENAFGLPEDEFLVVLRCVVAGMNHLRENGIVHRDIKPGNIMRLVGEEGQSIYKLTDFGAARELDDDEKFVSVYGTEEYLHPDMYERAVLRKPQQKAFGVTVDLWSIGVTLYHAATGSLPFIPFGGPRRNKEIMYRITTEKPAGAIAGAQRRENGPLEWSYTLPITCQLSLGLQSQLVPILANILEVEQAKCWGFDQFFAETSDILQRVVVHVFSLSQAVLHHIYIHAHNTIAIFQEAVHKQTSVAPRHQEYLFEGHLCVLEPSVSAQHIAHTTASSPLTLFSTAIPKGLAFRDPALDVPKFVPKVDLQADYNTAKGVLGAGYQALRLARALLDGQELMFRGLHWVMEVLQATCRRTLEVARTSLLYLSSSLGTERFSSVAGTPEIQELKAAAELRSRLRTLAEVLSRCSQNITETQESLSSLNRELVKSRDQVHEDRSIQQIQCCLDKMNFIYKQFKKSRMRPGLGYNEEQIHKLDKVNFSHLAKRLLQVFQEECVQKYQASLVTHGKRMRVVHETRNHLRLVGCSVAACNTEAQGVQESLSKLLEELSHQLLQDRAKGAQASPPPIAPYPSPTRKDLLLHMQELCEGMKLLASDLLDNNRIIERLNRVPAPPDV

[11] = target: T4, Inhibitor of nuclear factor kappa-B kinase subunit epsilon (Homo sapiens); conditions: at 1 µM
[12] = target: T5, Serine/threonine-protein kinase Nek1 (Homo sapiens) (UniProt Q96PY6); conditions: at 0.1 µM
T5 sequence (whole entry): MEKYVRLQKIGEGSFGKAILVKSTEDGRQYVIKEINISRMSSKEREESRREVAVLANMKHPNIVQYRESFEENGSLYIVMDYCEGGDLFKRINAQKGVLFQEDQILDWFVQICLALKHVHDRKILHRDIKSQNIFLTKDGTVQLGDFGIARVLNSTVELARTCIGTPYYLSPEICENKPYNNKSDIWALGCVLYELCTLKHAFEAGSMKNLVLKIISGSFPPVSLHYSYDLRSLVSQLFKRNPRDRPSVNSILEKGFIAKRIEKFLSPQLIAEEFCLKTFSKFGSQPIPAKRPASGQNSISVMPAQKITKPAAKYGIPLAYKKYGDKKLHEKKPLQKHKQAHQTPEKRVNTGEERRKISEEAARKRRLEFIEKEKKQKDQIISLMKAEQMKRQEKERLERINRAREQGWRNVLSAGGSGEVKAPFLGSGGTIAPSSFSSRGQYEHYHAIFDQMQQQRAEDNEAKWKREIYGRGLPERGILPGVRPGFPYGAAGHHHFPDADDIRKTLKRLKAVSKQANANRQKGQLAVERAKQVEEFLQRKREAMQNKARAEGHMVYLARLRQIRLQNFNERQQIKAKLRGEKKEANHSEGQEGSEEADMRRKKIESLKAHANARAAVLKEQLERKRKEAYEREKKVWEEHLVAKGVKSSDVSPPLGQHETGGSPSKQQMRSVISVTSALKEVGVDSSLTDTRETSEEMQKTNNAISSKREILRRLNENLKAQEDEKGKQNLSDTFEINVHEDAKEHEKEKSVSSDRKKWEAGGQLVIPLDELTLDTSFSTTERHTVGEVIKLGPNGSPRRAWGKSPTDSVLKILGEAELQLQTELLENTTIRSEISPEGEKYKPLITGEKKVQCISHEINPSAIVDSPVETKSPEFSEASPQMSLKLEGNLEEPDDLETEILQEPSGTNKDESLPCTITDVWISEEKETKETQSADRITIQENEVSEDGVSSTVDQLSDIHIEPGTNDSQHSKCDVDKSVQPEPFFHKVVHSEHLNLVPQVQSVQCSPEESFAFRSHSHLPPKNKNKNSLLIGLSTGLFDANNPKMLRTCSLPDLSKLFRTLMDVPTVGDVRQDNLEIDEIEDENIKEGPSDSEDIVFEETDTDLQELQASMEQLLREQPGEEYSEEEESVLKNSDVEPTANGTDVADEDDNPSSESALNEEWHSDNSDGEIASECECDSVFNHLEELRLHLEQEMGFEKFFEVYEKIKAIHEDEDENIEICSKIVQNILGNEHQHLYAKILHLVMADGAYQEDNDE

[13] = target: T5, Serine/threonine-protein kinase Nek1 (Homo sapiens); conditions: at 1 µM
[14] = target: T6, Serine/threonine-protein kinase Nek2 (Homo sapiens) (UniProt P51955); conditions: at 0.1 µM
T6 sequence (whole entry): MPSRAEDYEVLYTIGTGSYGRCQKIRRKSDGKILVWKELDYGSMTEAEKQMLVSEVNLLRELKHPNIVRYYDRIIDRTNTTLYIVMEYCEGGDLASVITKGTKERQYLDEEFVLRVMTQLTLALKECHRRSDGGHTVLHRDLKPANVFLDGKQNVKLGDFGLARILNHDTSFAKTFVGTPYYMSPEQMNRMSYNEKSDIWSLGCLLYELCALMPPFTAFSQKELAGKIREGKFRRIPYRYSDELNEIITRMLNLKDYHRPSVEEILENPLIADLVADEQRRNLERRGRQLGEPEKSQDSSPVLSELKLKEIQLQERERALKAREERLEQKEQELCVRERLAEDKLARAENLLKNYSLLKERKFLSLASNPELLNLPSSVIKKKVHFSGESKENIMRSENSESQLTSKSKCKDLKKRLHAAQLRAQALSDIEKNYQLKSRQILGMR

[15] = target: T6, Serine/threonine-protein kinase Nek2 (Homo sapiens); conditions: at 1 µM
[16] = target: Serine/threonine-protein kinase Nek6 (Homo sapiens) (UniProt Q9HC98); conditions: at 0.1 µM
Sequence of Serine/threonine-protein kinase Nek6 (Homo sapiens) (Q9HC98 whole entry): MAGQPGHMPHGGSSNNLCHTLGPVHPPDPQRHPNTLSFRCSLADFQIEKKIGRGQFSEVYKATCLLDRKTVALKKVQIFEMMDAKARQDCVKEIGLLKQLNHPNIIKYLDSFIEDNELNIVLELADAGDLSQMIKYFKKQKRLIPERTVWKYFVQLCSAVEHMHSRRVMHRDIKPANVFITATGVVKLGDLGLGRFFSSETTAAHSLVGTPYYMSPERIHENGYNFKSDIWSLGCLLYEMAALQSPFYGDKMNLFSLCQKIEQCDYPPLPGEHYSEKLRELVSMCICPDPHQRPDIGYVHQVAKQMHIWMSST

[17] = target: Serine/threonine-protein kinase Nek6 (Homo sapiens) (UniProt Q9HC98); conditions: at 1 µM
[18] = target: Serine/threonine-protein kinase Nek7 (Homo sapiens) (UniProt Q8TDX7); conditions: at 0.1 µM
Sequence of Serine/threonine-protein kinase Nek7 (Homo sapiens) (Q8TDX7 whole entry, looked up): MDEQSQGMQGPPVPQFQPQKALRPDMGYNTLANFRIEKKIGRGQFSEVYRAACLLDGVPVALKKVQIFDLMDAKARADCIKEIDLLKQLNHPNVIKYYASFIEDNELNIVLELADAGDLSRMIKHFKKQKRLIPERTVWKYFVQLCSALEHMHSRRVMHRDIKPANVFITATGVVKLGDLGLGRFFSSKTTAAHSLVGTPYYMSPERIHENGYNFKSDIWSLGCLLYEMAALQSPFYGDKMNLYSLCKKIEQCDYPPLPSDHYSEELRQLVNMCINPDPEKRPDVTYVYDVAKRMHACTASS

[19] = target: Serine/threonine-protein kinase Nek7 (Homo sapiens) (UniProt Q8TDX7); conditions: at 1 µM
[20] = target: T7, Serine/threonine-protein kinase Nek9 (Homo sapiens) (UniProt Q8TD19); conditions: at 0.1 µM;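 further: reported value is the mean percent inhibition of NEK9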
T7 sequence (whole entry): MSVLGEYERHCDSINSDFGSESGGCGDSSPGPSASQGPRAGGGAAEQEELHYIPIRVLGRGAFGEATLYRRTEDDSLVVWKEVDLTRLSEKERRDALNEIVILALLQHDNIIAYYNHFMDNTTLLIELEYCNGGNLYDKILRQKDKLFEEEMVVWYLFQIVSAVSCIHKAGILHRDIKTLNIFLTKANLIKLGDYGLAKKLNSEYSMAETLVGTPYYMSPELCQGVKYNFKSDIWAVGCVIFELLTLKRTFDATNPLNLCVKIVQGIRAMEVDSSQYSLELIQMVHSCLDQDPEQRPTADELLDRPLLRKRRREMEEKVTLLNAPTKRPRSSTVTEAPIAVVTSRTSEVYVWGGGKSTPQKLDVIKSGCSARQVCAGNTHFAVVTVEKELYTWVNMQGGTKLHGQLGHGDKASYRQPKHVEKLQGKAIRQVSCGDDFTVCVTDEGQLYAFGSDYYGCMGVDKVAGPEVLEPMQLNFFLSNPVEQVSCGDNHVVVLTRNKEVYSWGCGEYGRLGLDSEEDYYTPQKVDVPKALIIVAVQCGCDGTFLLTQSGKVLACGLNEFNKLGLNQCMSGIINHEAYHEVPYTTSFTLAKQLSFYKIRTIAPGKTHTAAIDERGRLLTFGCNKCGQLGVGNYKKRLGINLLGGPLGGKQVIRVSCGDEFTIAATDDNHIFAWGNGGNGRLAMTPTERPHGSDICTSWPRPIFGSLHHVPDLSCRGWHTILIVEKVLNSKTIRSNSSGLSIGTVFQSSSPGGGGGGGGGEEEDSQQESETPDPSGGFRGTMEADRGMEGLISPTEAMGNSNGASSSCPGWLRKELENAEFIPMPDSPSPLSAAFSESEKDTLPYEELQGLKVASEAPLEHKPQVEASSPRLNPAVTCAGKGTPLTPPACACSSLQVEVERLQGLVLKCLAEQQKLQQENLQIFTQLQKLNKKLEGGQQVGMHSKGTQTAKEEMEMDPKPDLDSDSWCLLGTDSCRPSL

Sequence of Sphingosine kinase 1 (Homo sapiens) (Q9NYA1 whole entry): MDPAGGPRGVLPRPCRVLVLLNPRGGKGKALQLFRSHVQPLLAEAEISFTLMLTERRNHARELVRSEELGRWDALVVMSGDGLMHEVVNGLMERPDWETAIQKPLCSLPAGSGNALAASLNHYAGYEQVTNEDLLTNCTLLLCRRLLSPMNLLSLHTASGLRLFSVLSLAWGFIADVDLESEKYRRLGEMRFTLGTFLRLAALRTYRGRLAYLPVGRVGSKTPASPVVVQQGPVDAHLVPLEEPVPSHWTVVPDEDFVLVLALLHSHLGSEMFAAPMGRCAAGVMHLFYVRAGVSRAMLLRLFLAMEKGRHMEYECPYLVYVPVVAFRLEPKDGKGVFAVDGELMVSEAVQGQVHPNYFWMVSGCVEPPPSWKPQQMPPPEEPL

Compound: Nc1nc(-c2ccc3c(c2)C(=Cc2cc(Br)c(O)c(Br)c2)C(=O)N3)cs1
- inhibition [1]: -0.49%
- inhibition [2]: -0.01%
- inhibition [3]: 0.02%
- inhibition [4]: 2.7%
- inhibition [5]: 24.1%
- inhibition [6]: 9.67%
- inhibition [7]: 2.3%
- inhibition [8]: 0.26%
- inhibition [9]: 0.06%
- inhibition [10]: -3%
- inhibition [11]: -0.65%
- inhibition [12]: -0.4%
- inhibition [13]: 2.14%
- inhibition [14]: -0.41%
- inhibition [15]: 2.78%
- inhibition [16]: -0.92%
- inhibition [17]: 3.09%
- inhibition [18]: 2.05%
- inhibition [19]: -1.46%
- inhibition [20]: 2.02%
